Measured values taken from PubChem BioAssay AID602476 (National Center for Advancing Translational Sciences (NCATS), 2012).
Results filed as inconclusive are left out. Entries that show only a call come without a potency. Activity calls are given as the source filed them. The call rests on the fitted dose curve; in most records, active means well fitted activation curve with a large enough effect; inconclusive means small, poorly fitted or top-dose-only effect; inactive means flat fitted curve, though single readings scatter.

Test: FLuc inhibitory activity for the follow-up compounds in a cell-based translational read-through assay
Conditions: GripTite 293 FLucUGA read-through, luminescence, 48 h; series mostly up to 38.3 µM
Excerpt: NCGC Assay Overview: Firefly (Photinus pyralis) luciferase is one of the most commonly used transcriptional reporters. It is considered one of the more dynamically responsive reporters - that is, responsive to changes in reporter transcription - as it requires no post-translational modifications and is enzymatically active directly after protein synthesis (Wood, 1998). With no endogenous expression in mammalian cells and without the requirement of external excitation, it offers very little background signal, thus generally providing excellent signal to background for most assays. Previous profiling work to determine the prevalence of compounds that affect FLuc enzymatic activity (PubChem AID 411) identified that ~3% of the MLSMR library (then at ~72K) inhibited FLuc (Auld et al., 2008). […] Of the compounds identified in this profile that inhibited FLuc, 151 compounds were selected for further analysis, in an effort to better understand their mode of inhibiting FLuc. The assay described here was to determine the activity of the compounds in a cell-based firefly luciferase reporter gene assay originally designed to identify compounds that enchanced translational read-through of a FLuc cDNA that contained a premature stop codon (Auld et al., 2009; Auld et al., 2010). Compounds that enhance translational read-through or compounds that stabilize FLuc intracellularly are identified as active compounds in the assay.
NCGC Assay Protocol Summary: Reagents: Transient transfection of FlucUGA construct: TransFast Transfection Reagent (Promega #E2431); FLucUGA construct (refer to Auld et al., 2009) #GripTite 293 MSR Cell Line (Invitrogen #R795-07) #Complete growth media: DMEM (Invitrogen #11965), 10% HIFBS, 0.1mM MEM NEAA, 5mL/L pen-strep (of 5000U/mL stock), 600ug/mL Geneticin #Assay media: DMEM without phenol red (Invitrogen #21063), 5% charcoal-stripped HIFBS (Hyclone #SH30071.03), 0.1mM MEM NEAA In-house detection reagent: 300mM Tris-HCl, 300mM Trizma base, 300mM MgCl, 1% Triton-X100, 5mM DTT, 500uM Coenzyme A trilithium salt (Sigma #C3019),450uM ATP (Sigma #A7699), 1mM D-luciferin sodium salt monohydrate (Biosynth #L8240) Control compounds used were two known firefly luciferase inhibitors (3-(5-(3-chlorophenyl)-1,2,4-oxadiazol-3-yl)benzoic acid and 5-(2-fluorophenyl)-3-phenyl-1,2,4-oxadiazole), and DMSO. Assay Summary: Transient transfection of FlucUGA construct: Day 1: GripTite cells were plated in T175 flasks at a density of 1.75 x 10^7 cells/T175 flask in complete growth media without Geneticin and allowed to grow ON in a 37 degrees Celsius incubator. Day 2: Cells in T175 flask were transfected - with 10ug of DNA and 30uL Transfast in 12mL complete growth media without serum and without Geneticin for 4 hours at 37 degrees Celsius. After incubation, cells were trypsinized, spun down, and resuspended to a concentration of 3.3 x 10^5 cells/mL in assay media. 6uL of cells in assay buffer were dispensed at 2000cells/well (3.3 x 10^5 cells/mL) into Greiner solid-white TC-treated 1536-well plates using a Multidrop Combi (Thermo Fisher Scientific). Plates were incubated for one hour at 37 degree Celsius, 95% humidity, 5% CO2. These assay plates were then treated with 23nL of compound or DMSO using a Kalypsys pin tool, which allows for delivery of a 12-point titration of each compound to the assay plate, with a final compound concentration ranging from approximately ~38uM to 0.2nM. Assay plates were then incubated for 48 hours. After incubation, plates were washed three times with DPBS (7uL/well). After the third wash, 6uL of DPBS was added to each well. 3uL of 3X luciferase detection reagent was then added to each well using a flying reagent dispenser (FRD). After a 15 minute incubation to allow for cell lysis, luciferase activity was measured using a ViewLux CCD imager (PerkinElmer), with an average exposure time of 2-12 seconds.
With `O=C(Cc1ccc(Cl)cc1)Nc1cccc(C(=O)Nc2ccccc2C(=O)O)c1` the Potency was “inactive”.
For `O=C(Nc1ccccc1C(=O)O)c1cc(S(=O)(=O)Nc2ccccc2)ccc1Cl`, the Potency was “inactive”.
With `COc1c(C)cccc1C(=O)Nc1ccc(-c2nc3ccccc3s2)c(Cl)c1` the Potency was “inactive”.
In the case of `COc1ccc2nc(NC(=O)c3ccco3)sc2c1`, the Potency is reported as 0.634 µM (active).
In the case of `O=C(O)c1ccc(NC(=O)c2ccccc2NC(=O)c2cccc(Br)c2)cc1`, the Potency is reported as “inactive”.
In the case of `COc1ccc(Br)cc1C(=O)Nc1ccc(C(=O)O)cc1`, the Potency is reported as “inactive”.
For `CCCOc1cccc(C(=O)Nc2ccc(-c3nc4ccccc4s3)c(Cl)c2)c1`, the Potency was “inactive”.
For `Nc1ccc(-c2nc3ccc(N)cc3s2)cc1`, the Potency was 15.9 µM (active).
For `Nc1ccccc1C(=O)Nc1cccc(C(=O)O)c1`, the Potency was 28.3 µM (active).
For `O=C(O)c1cccc(NC(=O)c2ccc(S(=O)(=O)c3ccccc3)cc2)c1`, the Potency was “inactive”.
In the case of `O=C(O)c1cccc(NC(=O)c2cccc(NC(=O)C3CCCO3)c2)c1` (stereo unspecified), the Potency is reported as “inactive”.
In the case of `COc1ccc(C(=O)Nc2ccccc2C(=O)Nc2ccc(C(=O)O)cc2)cc1`, the Potency is reported as 25.2 µM (active).
For `CN=c1scc(-c2ccccc2F)n1/N=C/c1ccc[nH]1`, the Potency was 0.0504 µM (active).
In the case of `O=C(Nc1ccc(Cl)cc1-c1nc2ccccc2s1)c1ccco1`, the Potency is reported as “inactive”.
With `O=C(Nc1ccccc1C(=O)O)c1ccc(Cl)c(S(=O)(=O)N2CCOCC2)c1` the Potency was “inactive”.
For `O=C(O)c1ccc(NC(=O)c2cc(S(=O)(=O)N3CCCCC3)c(Cl)cc2Cl)cc1`, the Potency was “inactive”.
